Experimental data published in PubChem BioAssay.
Activity calls are given as the source filed them.

The molecules below were run against Homeobox protein Hox-A13 (Mus musculus) (UniProt Q62424) (assay: inhibitors of HoxA13-DNA binding, primary screen, biochemical, fluorescence polarization, labeled oligonucleotide (AID 1185)). Settings: 15 min, higher = more signal, called active from +8 up or from −8 down.
Sequence of Homeobox protein Hox-A13 (Mus musculus) (Q62424 whole entry, looked up): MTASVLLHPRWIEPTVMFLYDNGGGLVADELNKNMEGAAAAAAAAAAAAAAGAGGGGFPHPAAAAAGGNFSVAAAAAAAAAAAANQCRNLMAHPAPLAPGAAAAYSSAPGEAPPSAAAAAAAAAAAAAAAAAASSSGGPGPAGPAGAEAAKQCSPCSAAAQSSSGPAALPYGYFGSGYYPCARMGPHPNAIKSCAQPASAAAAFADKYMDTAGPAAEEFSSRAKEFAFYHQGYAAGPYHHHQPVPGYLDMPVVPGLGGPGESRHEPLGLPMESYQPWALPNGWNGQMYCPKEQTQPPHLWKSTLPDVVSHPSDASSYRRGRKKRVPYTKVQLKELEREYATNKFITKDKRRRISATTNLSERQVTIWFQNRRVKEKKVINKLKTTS

Structure (SMILES)	z-score
CO[C@@H]1COC(=O)CC=C[C@@H](C)[C@@H]2C=C[C@H](O)[C@@H](COC(=O)CCC[C@H]1C)O2	-0.262 (inactive)
COc1ccc(O[C@H]2C=C[C@@H](c3ccccc3)O[C@@H]2COC(=O)CCC(C)=NOCC[C@@H]2C=C[C@H](OC(C)=O)[C@@H](COC(C)=O)O2)cc1	-4.08 (inactive)
CO[C@@H]1COC(=O)[C@H](C)NC(=O)[C@@H](C)COC(=O)CCC[C@H]1C	-2.16 (inactive)
O=C1C[C@@H](O)[C@@H](O)[C@@H]2[C@@H]3C(=O)N(Cc4ccc5c(c4)OCO5)C(=O)[C@@H]3CC[C@@H]12	-0.682 (inactive)
CCOC(=O)[C@H](Cc1ccccc1)NC(=O)CCC1CC(OC(=O)NCc2ccc3c(c2)OCO3)CC2(CCCC(COC(=O)NCC3CCCCC3)O2)O1 (stereo partly specified)	-2.6 (inactive)
COc1ccc(O[C@H]2C=C[C@@H](c3ccccc3)O[C@@H]2COC(=O)N2CCCCC2)cc1	-3.83 (inactive)
Cc1ccc(S(=O)(=O)N[C@@H]2COC(=O)[C@H](C)COC(=O)CC=C[C@H]2C)cc1	-0.424 (inactive)
O=C1[C@H]2[C@H]3[C@H](O)[C@H](O)CC(=NO[C@@H]4O[C@H](CO)[C@@H](O)[C@H](O)[C@H]4O)[C@@H]3CC[C@H]2C(=O)N1Cc1ccc2c(c1)OCO2	-2.63 (inactive)
COc1ccc(OC[C@H]2Cc3c(-c4ccccc4)nc4c(c3CO2)CN(CCOc2ccccc2)CC4)cc1	-2.66 (inactive)
O=C1[C@H]2[C@H]3[C@H](O)[C@H](O)CC(=NOCc4ccccc4)[C@@H]3CC[C@H]2C(=O)N1C1CCCCC1	-5.72 (inactive)
CC(C)=NOCc1cccc(-c2cc(-c3ccccc3)no2)c1	0.515 (inactive)
CCOC(=O)[C@H](Cc1ccccc1)NC(=O)CCC1CC(OC(=O)NCCc2ccc(F)cc2)CC2(CCCC(COC(=O)NCC(c3ccccc3)c3ccccc3)O2)O1 (stereo partly specified)	-4.95 (inactive)
CC(C)=CCCC(C)=CCON=C1[C@H]2CCn3c(=O)n(C)c(=O)n3[C@H]2[C@H](O)[C@@H]2O[C@H]12	-0.682 (inactive)
C=CC[C@@H]1C=C[C@H](ON=C(C)CCN2CCc3nc(CC)c(CC)cc3C2)[C@@H](CO)O1	-5.51 (inactive)
CCCNC(=O)OC[C@H]1O[C@H](CCON=CC[C@@H]2C=C[C@H](OC(C)=O)[C@@H](COC(C)=O)O2)C=C[C@@H]1Oc1ccc(OC)cc1	-6.56 (inactive)
O=C1[C@H]2[C@H]3[C@H](O)[C@H](O)CC(=NOC[C@@H](O)COCc4ccco4)[C@@H]3CC[C@H]2C(=O)N1c1ccc(F)cc1F	-4.05 (inactive)
C[C@@H]1C=CCC(=O)OC[C@H](C)C(=O)N2CCC[C@H]2C(=O)OC1	-0.596 (inactive)
COC(=O)[C@H](C)NC(=O)CCC1CC(OC(=O)NCCc2ccc(F)cc2)CC2(CCCC(COC(=O)NCCc3ccc(Cl)cc3)O2)O1 (stereo partly specified)	-2.44 (inactive)
CCCNC(=O)OC[C@H]1O[C@H](CCON=C2[C@H]3CCn4c(=O)n(-c5ccccc5)c(=O)n4[C@H]3[C@H](O)[C@@H]3O[C@H]23)C=C[C@@H]1Oc1ccc(OC)cc1	-6.53 (inactive)
COc1ccc(O[C@H]2C=C[C@@H](c3ccccc3)O[C@@H]2COC(=O)CCC(C)=NOC[C@@H](C)[C@H](OCc2ccccc2)C(C)C)cc1	-0.43 (inactive)
CCOC(=O)[C@H](CC(C)C)NC(=O)CCC1CC(OC(=O)NCc2cccc3ccccc23)CC2(CCCC(COC(=O)NCCc3ccccc3OC)O2)O1 (stereo partly specified)	-3.13 (inactive)
CCc1cc2c(nc1CC)CCN(CCC(C)=NO[C@@H](C)c1cc(-c3c(C)cc(C)cc3C)no1)C2	-2.85 (inactive)
COc1cccc([C@H]2Oc3ccc(OC)cc3C(=NOC(C)CN3CCCc4nc(C)c(C)cc43)[C@@H]2O)c1 (stereo partly specified)	-8.09 (active)
CO[C@H]1COC(=O)[C@H](C)COC(=O)CC=C[C@@H](C)[C@H](OC)COC(=O)CC=C[C@@H]1C	0.149 (inactive)
O=C1[C@H]2[C@H]3[C@H](O)[C@H](O)CC(=NO[C@@H]4O[C@H](CO)[C@@H](O)[C@H](O)[C@H]4O)[C@H]3CC[C@H]2C(=O)N1Cc1ccc2c(c1)OCO2	-0.567 (inactive)
CCOC(=O)NN=C1C[C@@H](O)[C@@H](O)[C@@H]2[C@@H]3C(=O)N(C4CCCCC4)C(=O)[C@@H]3CC[C@H]12	-1.77 (inactive)
